# ± gives the standard deviation.
# System: MILI (PIWIL2) piRISC loaded with piRNA #1 (26 nt)
# Assay: pre-steady-state target cleavage rate (min^-1); guide: piRNA #1 5'p-UGAGGUAGUAGGUUGUAUAGUAUCCA; MIWI and MILI are mouse PIWI proteins and EfPiwi is from a freshwater sponge; tags in brackets are library labels; higher = faster piRNA-guided slicing of the target
# Details: auxiliary factor: 500 nM mouse GTSF1
# Procedure, shortened: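 The pre-steady-state cleavage rate was calculated from a burst-and-steady-state fit. Data came from Cleave-'n-Seq, in which […] transcribed, DNA-blocked target RNA library was mixed with 1 nM active affinity-purified piRISC carrying one synthetic guide, with or without 500 nM GTSF1 partner protein, in HEPES–potassium acetate buffer at 33 °C for 0–8 or 0–960 min. Uncleaved targets were sequenced and normalised to depth and to weakly complementary targets, three trials were pooled, and k3 was capped at 0.0001 min^-1.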
# 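Further: 1 nM active piRISC with 0.1 nM target library at 33 °C single turnover.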
row,Sequence,pre-steady-state target cleavage rate
1,GGAGACCUUACUAUACAACGUACAACCUCA,0.0226 ± 0.0031
2,GGAGACCUAUGUAUACAACCUGCUACCUCA,0.0059 ± 0.0023
3,GGAGACCAUACUAUACAACCUACAUGCUCA,0.134 ± 0.028
4,GGAGACCUUACUAUACAUGCUACUACCUCA,0.111 ± 0.0086
5,GGAGACCUAUCUAUAGUACCUACUACCUCA,0.092 ± 0.014
6,GGAGACCUAACUAUACACCCUACUACCUCA,0.0388 ± 0.013
7,GGAGACCUUACUAUAAAACCUACUACCUCA,0.16 ± 0.019
8,GGAGACCUAUGUAUACUACCUACUUCCUCA,0.0346 ± 0.0069
9,GGAGACCUUACUAUAGAACCUACUACCACA,0.0558 ± 0.012
10,GGAGACCUAUGUAAACAACCUACUACCUGA,0.00535 ± 0.0019
11,GGAGAGGAUACUAUACUACCUACUAGCUCA,0.0852 ± 0.013
12,GGAGACCAUACUAUACUUCCUACUACCUCA,0.226 ± 0.021
13,GGAGACCUAUGAUAUCAACCUAGCUACCUCA,0.00339 ± 0.0024
14,GGAGACCAUACCUAUACAACCUACUACCUCA,0.152 ± 0.034
15,GGAGACCUAUGAUAUGUUCCUACUAGCUCA,< 0.0001
16,GGAGACCAUACUAUACUACCAACUACCUCA,0.00547 ± 0.0022
17,GGAGAGGAUACUAUAGUACCUACUACCUCA,0.159 ± 0.012
18,GGAGACCUAACUAUUGAACCUACUACCUCA,0.0878 ± 0.011
19,GGAGUGGAUCACUAUACAACCUACUACCUCA,0.0867 ± 0.025
20,GGAGACCAUACUAUACUUGGAUGAUGGAGA [g15:g23:cont:t1A],< 0.0001

row,Sequence,pre-steady-state target cleavage rate
1,GGAGACCUAUCUAUACAACCUACGUACCUCA,0.0605 ± 0.012
2,GGAGACCUAUCAAUACAACCUACUACGUCA,0.0134 ± 0.0044
3,GGAGACCUAUGAAUACAACCUACCACCUCA,0.00506 ± 0.0036
4,GGAGACCUAUGUUUACAACCUACUAGCUCA,0.00692 ± 0.0034
5,GGAGACCUAUGAUAACAACCUACUACCUCU [g2:g16:cont:t1U],0.00588 ± 0.0024
6,GGAGACCUAUCUAUACUACCUACUAGCUCA,0.0698 ± 0.014
7,GGAGACCUAUGAUAUGUUGCUAGAACCUCA,< 0.0001
8,GGAGACCUAUGAUAUGAAACUACUACCUCA,< 0.0001
9,GGAGACCUAUCUAUUCAACCUACUACCUGA,0.0654 ± 0.014
10,GGAGAGGUUACUAUAGAACCUACUACCUCA,0.157 ± 0.018
11,GGAGUGGAUACUAUACAACCUACUACCUAA,0.105 ± 0.014
12,GGAGACCUAUGAUAUCAACCUACCUACCUCA,0.00604 ± 0.0032
13,GGAGACCUAUGAAUACAUCCUACUUCCUCA,0.00892 ± 0.0025
14,GGAGACCAUACUAUACUACCUUCUACCUCA,0.0171 ± 0.0044
15,GGAGACCUAUCUAUACAACCUACUAACUCA,0.0846 ± 0.017
16,GGAGACCUUACAAUACAACCUACUAGCUCA,0.103 ± 0.013
17,GGAGACCUAUGAUAUGAACCUAGAUGGAGA [g9:g14:cont:t1A],< 0.0001
18,GGAGACCUAUGAAUACAACCUACUACCUGCA,0.00801 ± 0.004
19,GGAGACCUAACUAUACAAGCUACUAGCUCA,0.159 ± 0.042
20,GGAGACCUAUGAUAACAACCUACUGACCUCA,0.00368 ± 0.0025
